The campaign covered roughly 310,000 compounds. About 14,000 (4.5%) showed an effect of 50% or more. The effect is printed as a negative number. Many of the other results were omitted from the sample, so strong results are more common in it than they were.
Target: human ether-à-go-go-related gene (hERG) potassium channel (human, UniProt Q12809)
Assay: primary screen, population patch clamp on CHO cells stably expressing hERG; higher = less effect of the substance
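Also: peak tail current of the secondary pulse compared with the same well before compound.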

Sequence of human ether-à-go-go-related gene (hERG) potassium channel (Q12809 whole entry, looked up): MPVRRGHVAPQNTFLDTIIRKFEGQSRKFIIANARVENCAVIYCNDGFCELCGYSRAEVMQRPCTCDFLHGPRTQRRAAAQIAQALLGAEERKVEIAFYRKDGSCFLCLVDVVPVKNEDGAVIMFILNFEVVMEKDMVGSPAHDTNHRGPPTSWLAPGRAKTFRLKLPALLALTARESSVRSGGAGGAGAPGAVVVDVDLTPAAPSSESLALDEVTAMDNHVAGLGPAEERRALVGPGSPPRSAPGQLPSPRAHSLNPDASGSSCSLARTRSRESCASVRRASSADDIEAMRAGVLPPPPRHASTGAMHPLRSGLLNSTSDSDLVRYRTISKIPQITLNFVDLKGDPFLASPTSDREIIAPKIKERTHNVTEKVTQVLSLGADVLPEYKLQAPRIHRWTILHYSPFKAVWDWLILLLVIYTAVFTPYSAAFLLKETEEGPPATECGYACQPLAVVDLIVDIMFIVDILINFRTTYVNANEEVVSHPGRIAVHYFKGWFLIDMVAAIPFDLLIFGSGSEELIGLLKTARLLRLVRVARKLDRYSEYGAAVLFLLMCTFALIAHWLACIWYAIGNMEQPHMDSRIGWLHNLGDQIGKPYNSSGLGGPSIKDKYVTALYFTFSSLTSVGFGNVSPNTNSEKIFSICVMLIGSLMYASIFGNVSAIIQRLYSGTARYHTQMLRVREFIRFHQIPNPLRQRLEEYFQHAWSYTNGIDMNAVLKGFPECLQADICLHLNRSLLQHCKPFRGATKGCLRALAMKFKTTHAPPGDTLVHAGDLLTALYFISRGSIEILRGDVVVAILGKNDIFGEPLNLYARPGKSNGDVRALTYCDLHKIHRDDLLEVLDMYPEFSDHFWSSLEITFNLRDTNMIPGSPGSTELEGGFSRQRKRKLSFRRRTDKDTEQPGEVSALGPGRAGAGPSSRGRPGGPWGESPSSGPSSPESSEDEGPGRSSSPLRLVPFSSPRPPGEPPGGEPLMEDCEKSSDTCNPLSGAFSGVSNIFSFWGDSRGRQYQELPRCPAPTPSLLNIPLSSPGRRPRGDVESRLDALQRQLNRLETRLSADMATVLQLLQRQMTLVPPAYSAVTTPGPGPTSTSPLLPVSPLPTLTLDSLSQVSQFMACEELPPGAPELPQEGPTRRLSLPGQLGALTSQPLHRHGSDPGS

| Compound | hERG current change (%, negative = inhibition) at 10uM |
| --- | --- |
| CC(C)C(OC(=O)c1ccco1)C(=O)NCc1cccs1 (stereo not shown) | -0.362% |
| CCOC(=O)C1CCCN(CCC(=O)Nc2ccccc2)C1.Cl (stereo not shown) | -9.04% |
| C/C(=N\NC(=O)c1cc(-c2ccc(Br)s2)[nH]n1)c1ccncc1 | 11.1% |
| Cc1cccc(CN2CCC(n3nccc3NC(=O)CCCc3ccccc3)CC2)n1 | -20.2% |
| O=C(OCC(=O)c1ccc(Cl)cc1Cl)c1cnccn1 | -58.3% |
| CC(=O)c1cccc(NC(=O)C2CCCN(S(C)(=O)=O)C2)c1 (stereo not shown) | 8.02% |
| COc1ccc(COC(=O)C2CC(=O)N(Cc3ccccc3)C2)cc1 (stereo not shown) | -34.1% |
| CCOc1ccccc1CN1CCN(CCCc2ccccc2)CC1CCO (stereo not shown) | -64.9% |
| CC1(C)CC(=O)c2cc(C(=O)NCc3ccco3)c(=O)n(-c3ccc(Cl)cc3)c2C1 | -22.2% |
| CCN(CC)CCN=Cc1c(O)n(Cc2ccccc2)c(=O)[nH]c1=O [14739636] | -31.3% |
| COC(=O)c1ccc(Cn2nc(-c3ccc(C)cc3)ccc2=O)cc1 | 23.5% |
| Cc1ccc2sc(N(CCCN(C)C)C(=O)c3ccc(S(=O)(=O)N(C)Cc4ccccc4)cc3)nc2c1C.Cl | -20% |
| CCOCCn1c(CN(Cc2ccccc2)Cc2ccccc2)nc2c1c(=O)n(C)c(=O)n2C | -45.6% |
| Cc1cc(Br)cn2ccnc12 | -6.51% |
| COCc1ccc(C(=O)N2CCCC(N(C)CCc3ccc(OC)c(OC)c3)C2)s1 (stereo not shown) | -62.4% |
| CC(C)CN1CCC(=O)N(CCOc2ccccc2)CC1 | 13.1% |
| CC1(C)N=C(c2ccccc2)[C@@H]2C(c3ccc([N+](=O)[O-])cc3)N21 (stereo partly shown) | -31.6% |
| OCC[C@H]1C[C@H](O)[C@@H](O)[C@]2(CCCc3ccccc3O2)O1 | 0.151% |
| CCc1ccc(/C=C2\Oc3cc(OS(C)(=O)=O)ccc3C2=O)cc1 | 11.8% |
| C/C(=N\O)C(=O)NCCN1CCCCC1 | -10.2% |
| Cc1occc1-c1nnc(SCC(=O)NCCc2ccccc2)n1Cc1ccccc1 | -81.1% |
| CSCCC(NC(=O)COc1ccccc1)C(=O)OCC(=O)c1ccccc1 (stereo not shown) | 4.14% |
| Cc1ccc(C(C)C)c(OCC(O)CNC2CCCC2)c1.Cl (stereo not shown) | -51.9% |
| Fc1ccc(/C=N/NC(=S)Nc2ccc(Cl)cc2)cc1F | 9.62% |
| O=C1Nc2ccccc2/C1=N\N1CCOCC1 | 2.95% |
| O=C(NCC(c1cccs1)N1CCOCC1)C1CCN(S(=O)(=O)c2c(Cl)cccc2Cl)CC1 (stereo not shown) | -27.3% |
| COc1ccc(CN2CCN(CCCCOc3ccc(Cl)cc3)CC2)c(OC)c1OC.O=C(O)C(=O)O | -74.4% |
| O=C(NCCOc1ccccc1F)c1cc([N+](=O)[O-])ccc1N1CCOCC1 | -45.1% |

| Compound | hERG current change (%, negative = inhibition) at 10uM |
| --- | --- |
| Cc1ccc(Sc2cc(C(=O)NCCN(C)C)c3ccccc3n2)cc1 | -93.9% |
| N#Cc1ccc(CN2CCN(C(=O)CNS(=O)(=O)c3ccc4c(c3)OCCCO4)CC2)cc1 | -20.8% |
| CCc1ccccc1NC(=O)CC1SCCNC1=O (stereo not shown) | 26.3% |
| CC(C)c1ccc(N(CC(=O)NCC2CCCO2)C(=O)Cn2nnc(-c3cccs3)n2)cc1 (stereo not shown) | -42.5% |
| C=C1C(C(=O)N2CCN(C)CC2)C1C(=O)N1CCN(C)CC1 (stereo not shown) | -2.23% |
| O=C(COC(=O)c1cccnc1)c1ccc(Cl)cc1 | 4.51% |
| COc1ccc(N(C(=O)c2csnn2)C(C(=O)NC2CCCC2)c2ccccc2)cc1 (stereo not shown) | -9.35% |
| CCOc1ccc(NS(=O)(=O)c2ccc(C(=O)NCC3(N(C)C)CCCCC3)cc2)cc1 | -8.13% |
| CCOc1ccc(/C=C/C(=O)N(CC)CC(=O)NCc2cccs2)cc1OC | -28.3% |
| CCOC(=O)N1CCC(N2C(=O)c3ccccc3C2Nc2ccc(C)cc2)CC1 (stereo not shown) | -32.8% |
| CC(C)c1nc2oc3c(NCc4ccccn4)ncnc3c2c2c1COC(C)(C)C2 | 5.62% |
| O=C(NCc1ccncc1)c1cncc(Br)c1 | 10.1% |
| CCOC(=O)c1ccc(-c2ccc(/C=C(\C#N)C(=O)NCc3cccs3)o2)cc1 | 18% |
| Cl.O=C(CCN1Cc2ccccc2C1)c1ccc2c(c1)OCCO2 | -8.74% |
| CCOc1cccc(CN2CCCC(N3CCc4cc(OC)c(OC)cc4C3)C2)c1O (stereo not shown) | -39.3% |
| CCCNCc1cc(OC)c(OCC(=O)NCCc2ccccc2)cc1Br | -38.1% |
| Clc1ccc2c(c1)c1cc(Cl)ccc1n2CN1CCOCC1 | -1.99% |
| COc1ccc(NC(=O)C2=C(C)Nc3ncnn3C2c2ccccc2C(F)(F)F)c(OC)c1 (stereo not shown) | 2.77% |
| CCOC(=O)N1CCN(C(=O)c2cc(-c3ccncc3)nc3ccccc23)CC1 | -48.4% |
| Cc1ccc(C)c2[nH]c(=O)c(CN(Cc3cccs3)C(=S)NCc3ccco3)cc12 | -33% |
| COc1ccccc1CNCCc1ccc(F)cc1.O=C(O)C(=O)O | -33.8% |
| Br.CCn1c(=N)n(CC(=O)C(C)(C)C)c2ccccc21 | -21.1% |
| NC(=O)NCc1cccs1 | 7.27% |
| COc1ccc(S(=O)(=O)N2CCOC23CCN(S(=O)(=O)c2cc(C)ccc2OC)CC3)cc1 | 26.8% |
| CC1(C)Cc2c(sc(NC(=O)C(C)(C)C)c2C#N)C(C)(C)N1 | 3.16% |
| COc1cc(C(=O)NCC2CCCO2)cc(OC)c1OC (stereo not shown) | 16.8% |
| CCc1ccc(-c2nc(CN3CCC(C(=O)N4CCN(c5ccccn5)CC4)CC3)c(C)o2)cc1 | -68.5% |

Source: publication PMC4336329 (PLoS ONE, 2015)
